From PubChem BioAssay (NCI)
The panel holds about 79,000 compounds, 15% with a hit somewhere; the sample as a whole holds those more often. Values without a mark were called inactive. Calls of active or inactive are those of the source. Cut-off read from the data, not from the text of the source: active = growth inhibition above about 70%; inactive = the rest.

Experiments:
[1] = NCI Yeast Anticancer Drug Screen. Data for the rad50 strain (AID 155);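 note: 0% = growth of vehicle-only cultures of the same strain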; details: S. cerevisiae rad50 strain growth inhibition; at 50.0 µM; active compounds read high
Method in brief: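 DNA repair mutant yeast, compound exposure, growth read-out; inhibition is taken relative to vehicle.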

[2] = NCI Yeast Anticancer Drug Screen. Data for the mec2-1 strain (AID 157); details: S. cerevisiae mec2-1 strain, at 50.0 µM, active compounds read high
Method in brief: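 mec2-1 yeast strain, carrying an alteration in DNA damage repair or cell cycle control, was exposed to compounds; growth inhibition was measured relative to vehicle-treated controls.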

[3] = NCI Yeast Anticancer Drug Screen. Data for the sgs1 mgt1 strain (AID 161);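 note: 0% = growth of cultures given vehicle only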; details: S. cerevisiae sgs1 mgt1 strain, at 50.0 µM, active compounds read high
Method in brief: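 Growth of a repair-deficient yeast mutant was monitored after compound treatment and expressed as inhibition relative to vehicle-treated cultures.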

[4] = NCI Yeast Anticancer Drug Screen. Data for the cln2 rad14 strain (AID 165);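 note: 0% = growth equal to vehicle treated cultures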; details: S. cerevisiae cln2 rad14 strain, at 50.0 µM, active compounds read high
Method in brief: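 Yeast carrying cln2 and rad14 alterations (cell cycle control and DNA damage repair) were exposed to compounds. Growth inhibition was measured against vehicle-treated controls.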

[5] = NCI Yeast Anticancer Drug Screen. Data for the bub3 strain (AID 167); details: S. cerevisiae bub3 mutant strain, at 50.0 µM, active compounds read high
Method in brief: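 In this screen, a yeast mutant lacking normal mitotic checkpoint function is challenged with compound. Relative growth versus vehicle gives the inhibition value.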

[6] = NCI Yeast Anticancer Drug Screen. Data for the mlh1 rad18 strain (AID 175); details: S. cerevisiae mlh1 rad18 strain growth inhibition; at 50.0 µM; active compounds read high
Method in brief: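 Growth inhibition of the yeast strain was measured after compound exposure and expressed relative to vehicle-treated controls. The strain carries defined defects in DNA damage repair.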

SMILES	growth inhibition [1]	growth inhibition [2]	growth inhibition [3]	growth inhibition [4]	growth inhibition [5]	growth inhibition [6]
Cc1ccc(S(=O)(=O)OC2C(OC(=O)c3ccccc3)OCC(O)C2O)cc1 (stereo unspecified)	23.6%	2.45%	6.1%	-11.8%	6.5%	3.35%
NC(=O)c1nc(C2OC(CO)C(O)C2O)cs1 (stereo unspecified)	-0.7%	-1.2%	-2.25%	-27.9%	6.75%	0.15%
Cc1ccc(S(=O)(=O)C2(NC(=O)C3CC3)CC2)cc1	-6.5%	-12.1%	-26.2%	-11.1%	-30.7%	-5.7%
O=C(CCC(=O)Nc1ccc(Cl)c(Cl)c1)CC(=O)c1ccc2ccccc2c1	22%	9.6%	2.45%	19.9%	2.2%	-12.1%
COc1ccc(C2OCC(COC(C)=O)O2)cc1OC (stereo unspecified)	-11%	6.4%	1.2%	-17.9%	26.5%	10.4%
CCCCN(CCCC)CC(O)c1cc(-c2cc(C(O)CN(CCCC)CCCC)c3ccccc3n2)nc2ccccc12 (stereo unspecified)	50.9%	-8.2%	46.1%	-6.85%	5.3%	32.4%
CN(CC(C)(C)C=O)C(=O)c1ccccc1	8.05%	-5.45%	-10%	-8.3%	-19.1%	-1%
O=C(NNC(=O)OCc1ccccc1)OCc1ccccc1	23.9%	-2.75%	1.3%	-34.2%	11.5%	18.1%
C/C(=C/C(=O)Nc1ccc2ccccc2c1)Nc1ccc2ccccc2c1	-5.4%	6.65%	5.9%	-8.95%	10.4%	-15.1%
O=C(O)C(Oc1ccc(Cl)cc1Cl)C(Oc1ccc(Cl)cc1Cl)C(=O)O (stereo unspecified)	-3.95%	-4.1%	-9.95%	-15.5%	1.75%	3.75%
CCOC(=O)C1=C(C)NC(=O)NC1c1cccc(OC)c1O (stereo unspecified)	11%	0.15%	16.7%	9.7%	30.8%	18.1%
CCN(CC)c1ccc(NC(=S)Nc2ccc(N(CC)CC)cc2)cc1	23.3%	-0.5%	4.95%	-66%	22.2%	-22.9%
Cc1ncc(CO)c(Nc2ccccc2Cl)n1	2.5%	-2.4%	-6.25%	-16.4%	-11.7%	14.4%
Cc1ccc(-c2cs/c(=N\N=C3/CSC(=O)N3Cc3ccccc3)n2-c2ccccc2)cc1	41.1%	22.8%	12.1%	0.35%	-2.55%	40.4%
CCN(CC)P1(=O)C=C(C)C2C1C1C=C(C)C2P1(=O)N(CC)CC (stereo unspecified)	3.5%	-2.45%	-5.25%	-5.25%	-34.8%	-13.2%
CCOCCN1CCN(CCOCC)CC1	-11.9%	-9.75%	-9.65%	-18.4%	27.6%	14%
NC(=O)OCC(COc1ccc(Cl)cc1)OC(=O)c1cc([N+](=O)[O-])cc([N+](=O)[O-])c1 (stereo unspecified)	29.2%	23.9%	20.4%	17.6%	14.3%	8.75%
O=C1C=C[C@@H](COC2OC(CO)C(O)C(O)C2O)O1 (stereo partly specified)	6.35%	-28.8%	5.25%	15.8%	24.9%	27.8%
CCCC(=O)Nc1ccc(OCC)cc1	-9.5%	-4.1%	-11.8%	-49.5%	-18.8%	-16.6%
CCCCN(CCCC)CC(O)C=O (stereo unspecified)	-7.95%	-3.95%	-0.5%	-4.85%	-8.4%	2.95%
N#CCc1cn(-c2ccccc2)nn1	-7.85%	8.3%	-9.5%	5.45%	0.45%	-25.2%

SMILES	growth inhibition [1]	growth inhibition [2]	growth inhibition [3]	growth inhibition [4]	growth inhibition [5]	growth inhibition [6]
CCO/C(=C/[S+](C)C)c1ccccc1	0.55%	-4.4%	-19.9%	2.95%	9.3%	5.35%
OC(c1ccccc1)C(Cc1ccccc1)N1CCCCC1 (stereo unspecified)	2.4%	1.3%	23.2%	-4.45%	7.7%	5.35%
CCc1ccc(Cc2ccc(CC)c(NC(=O)C(=O)C3NC(=S)NC3=O)c2CC)c(CC)c1NC(=O)C(=O)C1NC(=S)NC1=O (stereo unspecified)	-5.2%	-9.5%	5.25%	5.1%	3.85%	-3.65%
COc1ccc(CCNC(=O)Cc2cc(OCc3ccccc3)c(OC)cc2[N+](=O)[O-])cc1OC	36.1%	8.4%	25.5%	0.8%	-4.2%	6.9%
COC(=O)[C@H](Cc1ccccc1)NP(=O)(OCCC#N)OCC1OC(n2cc(C)c(=O)[nH]c2=O)CC1N=[N+]=[N-] (stereo partly specified)	0.95%	-13.1%	-19.3%	-20%	-19.9%	-35.8%
CC(=O)Nc1cccc2[nH]c(=O)c3ccccc3c12	3.4%	-6.4%	-5.8%	-19.3%	-16.9%	4.55%
O=C(O)CCc1ccc2ccccc2n1	6.3%	-6.6%	-19.8%	-0.05%	-20.6%	-20.2%
Cc1ccc(S(=O)(=O)N/N=C2/C(=N/NS(=O)(=O)c3ccc(C)cc3)c3cccc4cccc2c34)cc1	50%	11.4%	36.7%	8.3%	14.8%	11.3%
CC(Br)C(=O)n1c2ccccc2c2ccccc21 (stereo unspecified)	21.6%	9.8%	19.8%	-13.8%	12.2%	8.1%
CN(C)c1ccc(N=O)c(O)c1	-3.35%	-6.45%	-63%	13.6%	-15.8%	3%
COc1ccc(/C=C/c2cnc3ccccc3n2)cc1OC	28.8%	-4.55%	58.4%	25.8%	45.4%	81% (active)
CC(O)C(F)(F)F (stereo unspecified)	18.2%	-8.8%	7.65%	15.9%	-3.75%	21.8%
CCOC(=O)c1c[nH]n(Cc2ccccc2)c1=O	12%	13.4%	2.95%	-23.2%	13.6%	-1.2%
CCCCCC(=O)OCC(CC)CC	-8.05%	-6.55%	-13.3%	-29.6%	-1.05%	5.35%
O=C(O)CSCCOCCSCC(=O)O	-15.9%	-54%	-17.1%	12.1%	-16.3%	-15.6%
c1ccc(C2SCCCS2)cc1	33.2%	5.25%	17.8%	18.4%	-4.5%	18.4%
COC(=O)CCCCCCCCC(C)C(C)=O (stereo unspecified)	-34.8%	-29.8%	-16.4%	-12.5%	-45.3%	-32.5%
CCCC(CCC)=C1C(=O)N=C(N)NC1=O	-6.45%	4.9%	-2.7%	-9.05%	-7.35%	-16%
COc1ccc(NC(=O)COc2cc(Cl)c(Cl)cc2Cl)cc1	-3.7%	6.8%	2.05%	11.9%	3.9%	-17.9%
CCCCCCCCCCCCCCCCSCCOC(=O)C1C2CCC(O2)C1C(=O)O (stereo unspecified)	55.9%	-18.4%	10.4%	13.9%	30.2%	37.6%
